{
  "source": "PubChem BioAssay (EPA / NIEHS)",
  "note": "Where “and” joins values, the source holds several entries; their conditions need not be identical. Equal values may be shown once. A structure can be active in one record and inactive in another. Calls of active or inactive are those of the source. How the source made its calls: active means hit-call score of the fitted dose curve at least 0.9, where 1 is the maximum; inactive means score below 0.9.",
  "data": [
    {"read-out": "Cytochrome P450 (CYP1A1), CYP1A1 (gene 1543)", "assay": "LTEA_HepaRG_CYP1A1: Life Technologies and Expression Analysis (LTEA) Assay for Cytochrome P450 (CYP1A1) using HepaRG (AID 2283454)", "conditions": "mRNA level, 48 h; actives raise or lower the signal", "method": "LTEA_HepaRG is a cell based, multiplexed-readout assay that uses HepaRG, a human liver cell line, with measurements taken at 48 hours after chemical dosing on a 96-well plate.LTEA_HepaRG_CYP1A1 is one of 102 assay component(s) measured in the LTEA HepaRG cell culture assay. It is a marker of NR mediated metabolism.Data from the assay component LTEA_HepaRG_CYP1A1 was analyzed into 1 endpoint. This assay endpoint, LTEA_HepaRG_CYP1A1, was analyzed with bidirectional fitting relative to DMSO as the negative control and baseline of activity. Using a type of inducible reporter, measures of mRNA induction for gain or loss-of-signal activity can be used to understand regulation of transcription factor activity. To generalize the intended target to other relatable targets, this assay endpoint is annotated to the cyp intended target family, where the subfamily is xenobiotic metabolism.\nA total of 1060 chemcials from the ToxCast library were tested in eight-point concentration-response experiments. Cell culture and cytotoxicity assays were conducted at Thermo Fisher Scientific's Custom Services facility (Madison, WI). A single lot of human HepaRG cells (Thermo Fisher Scientific, Frederick, MD) was used for the cell culture experiments. 96-well format collagen type I coated plates of human HepaRG cells were prepared using established methods. Briefly, cryopreserved HepaRG cells were thawed, plated at a density of approximately 100,000 cells/well in HepaRG Thaw, Plate, and General Purpose media (HPRG770, Thermo Fisher Scientific), and incubated for 48 hours. 0.5% DMSO was selected as vehicle control to balance the requisite need of DMSO in HepaRG cultures to maintain differentiation (for example, baseline metabolism, proportions of hepatocytes vs. cholangiocytes), while enabling further hepatic receptor pathway activation (for example, PXR and CAR) in response to chemical exposure. 48 hours after plating, the culture medium was replaced with HepaRG Serum-Free Incudtion Media. Cells were exposed to each test chemical in duplicate and maintained in CO2 incubators for another 48 hours. Chemical plates were thawed to room temperature and 200x concentrations of treatment groups were prepared. 8-point conentration-reponse curves were made with the highest exposure at 100 uM, followed by half-log dilutions, all in 0.5% DMSO. Each test plate contained variouse controls, induction positive controls (1mM phenobarbital), cytotoxicity positive controls ([…] aflatoxin B1), vehicle controls (0.5% DMSO), and total lysis controls (0.5% DMSO). Cell morphology images were taken using an Essen IncuCyte FLR automated microscope, with six 96-well plates imaged in about 24 minutes. Images were captured and exported and JPEG files. Spent culture media was transfered to black-well plates for the LDH assay, and remaining media was sorted at -80 C for later use. Cells were treated with RLT buffer and frozen until shipped for gene expression analysis. Total RNA was isolated from the cell suspension in 75 uL of Buffer RLT (Qiagen, Germantown, MD 20874) by Quintiles/Expression Analysis (Durham, NC) using a custom isolation procedure. Total RNA from each plate well was transferred to a preamplification plate. Fluidigm's 96.96 Dynamic ArrayTM (Fluidigm, Amsterdam, the Netherlands) technology was used for gene expression analyses by quantitative reverse transcription polymerase chain reaction (qRT-PCR, performed by Quintiles/Expression Analysis, Durham, NC)89. Standard TaqManTM Assays (Applied Biosystems/ThermoFisher Scientific, Foster City, CA) were used to assess the expression of 93 genes selected based on their selectivity and sensitivity to important hepatic receptors known to be modulated by environmental chemicals; importance in human hepatocyte functionality; and hepatotoxicity. […]", "values": [
      {"smiles": "O=S(=O)(O)C(F)(F)C(F)(F)C(F)(F)C(F)(F)C(F)(F)C(F)(F)C(F)(F)C(F)(F)F", "AC50": "22.6 µM (active)", "outcome": "inactive"},
      {"smiles": "CC(C)(C)C(O)C(Oc1ccc(Cl)cc1)n1cncn1", "note": "(stereo not given)", "AC50": "23.1 µM (active) and 18.4 µM (active) and 22 µM (active)"},
      {"smiles": "O=C(O)COc1ccc(Cl)cc1Cl", "AC50": "43.4 µM (active)"},
      {"smiles": "Oc1cc(Cl)ccc1Oc1ccc(Cl)cc1Cl", "AC50": "77.3 µM (active) and 88.3 µM (active) and 79.3 µM (active)"},
      {"smiles": "CNC(=O)CSP(=S)(OC)OC", "AC50": "24.8 µM (active)"},
      {"smiles": "O=[N+]([O-])/N=C1\\NCCN1Cc1ccc(Cl)nc1", "AC50": "9.92 µM (active)"},
      {"smiles": "CCN(CC)C(=O)SCc1ccc(Cl)cc1", "AC50": "41.6 µM (active)"},
      {"smiles": "C[C@H]1[C@H](c2ccc(Cl)cc2)SC(=O)N1C(=O)NC1CCCCC1", "AC50": "14.9 µM (active)"},
      {"smiles": "ClC1C(Cl)C(Cl)C(Cl)C(Cl)C1Cl", "note": "(stereo not given)", "AC50": "27.3 µM (active) and 19.9 µM (active)"},
      {"smiles": "COc1nn(CSP(=S)(OC)OC)c(=O)s1", "AC50": "24.3 µM (active)"},
      {"smiles": "CCOCN(C(=O)CCl)c1c(C)cccc1CC", "AC50": "50 µM (active)"},
      {"smiles": "CC(C)OC(=O)Nc1cccc(Cl)c1", "AC50": "50 µM (active)"},
      {"smiles": "O=C(O)CCCOc1ccc(Cl)cc1Cl", "AC50": "50.8 µM (active)"},
      {"smiles": "CNC(=O)/C=C(\\C)OP(=O)(OC)OC", "outcome": "inactive"},
      {"smiles": "OCCOc1ccccc1", "AC50": "35.1 µM (active)"},
      {"smiles": "CNC(=O)Oc1ccccc1OC(C)C", "outcome": "inactive"},
      {"smiles": "CC(C)N(C(=O)COc1nnc(C(F)(F)F)s1)c1ccc(F)cc1", "AC50": "50 µM (active)"},
      {"smiles": "CNC(=O)Oc1cccc(N=CN(C)C)c1", "AC50": "50.2 µM (active)"},
      {"smiles": "Oc1ccc(Cl)cc1Cc1ccccc1", "AC50": "84.7 µM (active) and 81.3 µM (active) and 84.4 µM (active)"},
      {"smiles": "Clc1ccccc1-c1nnc(-c2ccccc2Cl)nn1", "AC50": "12.8 µM (active)"},
      {"smiles": "CCOC1Oc2ccc(OS(C)(=O)=O)cc2C1(C)C", "note": "(stereo not given)", "AC50": "50 µM (active)"},
      {"smiles": "CC(C)(C)C(O)/C(=C\\c1ccc(Cl)cc1Cl)n1cncn1", "note": "(stereo not given)", "AC50": "9.3 µM (active)"},
      {"smiles": "O=C(O)C(F)(F)C(F)(F)C(F)(F)C(F)(F)C(F)(F)C(F)(F)C(F)(F)F", "outcome": "inactive"},
      {"smiles": "CCCN(CCOc1c(Cl)cc(Cl)cc1Cl)C(=O)n1ccnc1", "AC50": "2.56 µM (active)"},
      {"smiles": "CCc1ccc(C(=O)NN(C(=O)c2cc(C)cc(C)c2)C(C)(C)C)cc1", "outcome": "inactive"},
      {"smiles": "CCC(C)(NC(=O)c1cc(Cl)c(C)c(Cl)c1)C(=O)CCl", "note": "(stereo not given)", "AC50": "50.2 µM (active)"},
      {"smiles": "CCCN(CCC)c1c([N+](=O)[O-])cc(C(F)(F)F)cc1[N+](=O)[O-]", "AC50": "50 µM (active)"},
      {"smiles": "COP(=S)(OC)Oc1ccc(SC)c(C)c1", "AC50": "28.8 µM (active)"},
      {"smiles": "CN1CSC(=S)N(C)C1", "AC50": "28.4 µM (active)"},
      {"smiles": "O=[N+]([O-])c1c(Cl)c(Cl)c(Cl)c(Cl)c1Cl", "AC50": "81.3 µM (active)"},
      {"smiles": "COP(=O)(OC)OC=C(Cl)Cl", "outcome": "inactive"},
      {"smiles": "CCC(C)(C)C(=O)OC1=C(c2ccc(Cl)cc2Cl)C(=O)OC12CCCCC2", "AC50": "50 µM (active)"},
      {"smiles": "N#CN", "outcome": "inactive"},
      {"smiles": "CC1(C)C(C=C(Cl)Cl)C1C(=O)OC(C#N)c1ccc(F)c(Oc2ccccc2)c1", "note": "(stereo not given)", "AC50": "37.7 µM (active)"},
      {"smiles": "CCC(C)Nc1c([N+](=O)[O-])cc(C(C)(C)C)cc1[N+](=O)[O-]", "note": "(stereo not given)", "AC50": "12.9 µM (active)"},
      {"smiles": "CC1(c2ccc(Oc3ccccc3)cc2)OC(=O)N(Nc2ccccc2)C1=O", "note": "(stereo not given)", "AC50": "14.1 µM (active)"},
      {"smiles": "O=C1c2ccccc2C(=O)N1SC(Cl)(Cl)Cl", "outcome": "inactive"},
      {"smiles": "N#Cc1c(Cl)c(Cl)c(Cl)c(C#N)c1Cl", "AC50": "23.1 µM (active)"},
      {"smiles": "CC[C@H](C)[C@H]1O[C@]2(C=C[C@@H]1C)C[C@@H]1C[C@@H](C/C=C(\\C)[C@@H](O[C@H]3C[C@H](OC)[C@@H](O[C@H]4C[C@H](OC)[C@@H](O)[C@H](C)O4)[C@H](C)O3)[C@@H](C)/C=C/C=C3\\CO[C@@H]4[C@H](O)C(C)=C[C@@H](C(=O)O1)[C@]34O)O2", "note": "(tested in a mixture with another compound)", "AC50": "0.361 µM (active)"}
    ]}
  ]
}
